Most compounds without a hit are left out; they make up all but 4.1% or so of the library.
hgDAF-12 ag: hgDAF-12 agonism, primary luciferase screen; HEK293 GAL4-hgDAF12 UAS-luciferase reporter, agonist luminescence; normalized to butyrate control; activation, % at 6.8 µM; 1.8% of 370,000 active;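 active = activation above a cutoff set at the mean of all screened compounds plus 3 SD, cut at about 10% in these data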
DAX1 inh-1: inhibitors of human orphan nuclear receptor DAX1 (NR0B1). P51843. HEK293 Gal4-DAX1 luciferase reporter, luminescence. inhibition, % at 6.75 µM. 0.99% of 340,000 active. AID 504766;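 active = inhibition above the mean over all tested compounds plus 3 SD, cut at about 4.2% in these data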;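 note: inhibition shows as a rise in luminescence from relieved DAX1 repression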
Target sequence (P51843 207-470 limits assumed): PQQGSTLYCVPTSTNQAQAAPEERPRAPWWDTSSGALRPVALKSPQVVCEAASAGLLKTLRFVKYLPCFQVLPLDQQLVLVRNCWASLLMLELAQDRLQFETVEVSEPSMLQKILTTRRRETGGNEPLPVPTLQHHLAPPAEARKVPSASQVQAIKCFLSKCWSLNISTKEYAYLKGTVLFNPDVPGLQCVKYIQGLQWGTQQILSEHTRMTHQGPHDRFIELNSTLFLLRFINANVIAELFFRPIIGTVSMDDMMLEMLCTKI
ssDAF12 agonist: S. stercoralis DAF-12 activation, primary screen; HEK293 ssDAF-12/GRIP1 lit1-tk-luc reporter, luminescence; % of 3 µM dafachronic acid response; activation, % at 6.8 µM; 1% of 370,000 active; AID 652126;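 active = activation above the mean over all tested compounds plus 3 SD, cut at about 0.9% in these data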
DAX1 inh-2: DAX1 (NR0B1) inhibition, primary screen. HEK293T StAR-luciferase reporter, SF-1/DAX-1 repression relief. inhibition, % at 6.8 µM. 1.1% of 370,000 active. AID 652010;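 active = inhibition above the mean over all tested compounds plus 3 SD, cut at about 3.6% in these data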;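 note: higher inhibition means more luminescence from relief of DAX-1 repression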
hcDAF12 agonist: activators of H. contortus DAF-12 nuclear receptor | HEK293 hcDAF-12 lit1-tk-luc reporter, luminescence; 0% DMSO, 100% Δ7-dafachronic acid | activation, % at 6.8 µM | 1.4% of 370,000 active | AID 652067;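 active = activation above the mean of all tested compounds plus 3 SD, cut at about 5.5% in these data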
A number is an active result; . = inactive; / = not tested or not shown.

SMILES | hgDAF-12 ag | DAX1 inh-1 | ssDAF12 agonist | DAX1 inh-2 | hcDAF12 agonist
C/C(CC(=O)NCc1ccccc1Cl)=N/NC(=O)c1ccccn1 | 10.7 | . | . | . | .
O=C(Cn1cccn1)c1ccccc1 | . | . | . | . | .
CCCCN1C(=O)C(CC(=O)NCCN2CCOCC2)CC(C(=O)N2CCCCCC2)=C1C (stereo unspecified) | . | / | . | . | .
CN(CC(=O)Nc1cccc(F)c1)C(=O)CNS(=O)(=O)c1ccc(N(C)C)c([N+](=O)[O-])c1 | . | 4.4 | . | . | .
CCCCn1nc2cc(C(=O)NCCc3cccs3)ccc2c1OCC | . | . | . | . | .
Cc1ccc(-c2nnc(SCC(=O)NN=Cc3c[nH]c4ccccc34)n2-c2ccccc2)cc1 | . | / | . | . | .
Cc1cc(=O)oc2cc(NC(=O)c3ccccc3C(=O)O)ccc12 | . | . | . | . | .
Cn1c(=NC(=O)C(C)(C)C)sc2cccc(F)c21 | . | 4.3 | . | . | .
CCSc1nnc(NC(=O)c2ccc3nc[nH]c3c2)s1 | 13 | . | . | . | .
CCCCCCCCN1C(=O)[C@@H](CC(=O)N2CCCCC2)C[C@@]2(C(=O)OC)C1=C[C@H](C(C)C)O[C@@H]2C1CC1 | . | / | . | . | .
CC(=O)N1CCCC(C)(C(=O)Nc2ccc3oc(C)nc3c2)C1 (stereo unspecified) | . | / | . | . | .
CC(=O)C1=C(C)N(Cc2ccc(Cl)cc2)C(=S)NC1c1ccccc1 (stereo unspecified) | . | / | . | . | .
O=C(COc1ccc(Cl)cc1Cl)NC(=O)N1CCCCC1 | 12.2 | . | . | . | .
COc1ccc(OCC(=O)N/N=C2\CCc3ccccc32)cc1 | . | . | . | . | .
Cc1nc(N)nc(Nc2ccc(C#N)cc2)c1Br | . | . | . | . | .
Cc1c(N=C2C=C(Br)C(=O)C(Br)=C2)c(=O)n(-c2ccccc2)n1C | . | . | . | . | .
COc1ccc(NC(=O)CCN2CCN(S(=O)(=O)c3ccc(C(C)C)cc3)CC2)cc1 | . | . | 1.2 | . | .
COc1ccc(NC(=O)CSCC(=O)Nc2sccc2C#N)cc1 | . | . | 1.0 | . | .
CCCCC[C@@H](C)N1C[C@H](COCc2ccccc2)Oc2cc(N3CC[C@H](O)C3)ccc2S1(=O)=O | . | / | . | . | .
CC[C@H]1OC(=O)[C@H](C)[C@@H](O[C@H]2C[C@@](C)(OC)[C@@H](O)[C@H](C)O2)C(C)[C@@H](O[C@@H]2O[C@H](C)C[C@H](N(C)C)[C@H]2O)[C@](C)(O)C[C@@H](C)CN(C)[C@H](C)[C@@H](O)[C@]1(C)O (stereo partly specified) | . | / | . | . | .
NNC(=S)Nc1ccc(Cl)cc1 | . | . | . | . | .
COc1ccc(-c2coc3cc(OC(C)=O)ccc3c2=S)cc1 | 11.1 | 4.5 | . | . | .
Cc1ccccc1CSc1nnc(C)n1N | . | . | . | . | .
O=C(O)c1ccccc1C(=O)Nc1ccc(Oc2cccc(C(F)(F)F)c2)nc1 | . | . | . | . | 6.2
Cc1ccc(CN2CCC2(C)C(=O)NC2CCc3ccccc32)cc1 (stereo unspecified) | . | / | . | . | .
SMILES | hgDAF-12 ag | DAX1 inh-1 | ssDAF12 agonist | DAX1 inh-2 | hcDAF12 agonist
CC1(C(=O)NS(=O)(=O)c2cccc(C#N)c2)CCN1C(=O)CCc1ccccc1 (stereo unspecified) | . | / | . | . | .
COc1ccc(C=C2Cc3ccccc3C2=O)cc1 | 11 | / | . | . | .
COC(=O)[C@]12C[C@H](CC(=O)N3CCC(c4ccccc4)CC3)C(=O)N(Cc3ccco3)C1=C[C@H](C1CCCC1)O[C@@H]2C | . | / | . | . | .
O=C(NCc1cccnc1)O[C@H]1CC[C@@]23CCCN2C(=O)CCC[C@H]3C1 | . | / | . | / | .
O=C(Nc1ccc(OC(F)F)cc1)c1ncc(Cl)c(Cl)c1Cl | . | . | . | . | .
CC(=O)Nc1cc2c3ccccc3ccc2c2ccccc12 | . | . | . | . | .
COc1ccc(/C=C2\SC(=S)N(CCCC(=O)Nc3ccc(O)cc3)C2=O)cc1 | . | . | . | . | .
C=C(C)c1sc(-c2ccccc2)nc1C | . | / | . | . | .
CN(Cc1ccccc1)C(=C(Cl)Cl)/C(=C1/NCCN1C)[N+](=O)[O-] | . | 5.4 | . | . | .
CC(=Nc1ccc(O)cc1)c1sc2ccccc2c1O | 12 | . | . | . | .
COc1ccc(NC(=O)N(C)C[C@H]2OCc3cnnn3CCCC(=O)N([C@@H](C)CO)C[C@H]2C)cc1 | . | . | . | . | .
O=[N+]([O-])c1cc2c(cc1CN1CCN(CCOCCO)CC1)OCO2 | . | 4.4 | . | . | .
O=C(NNC(=O)C1CC=CCC1)c1ccccc1Br (stereo unspecified) | . | . | . | . | .
Clc1ccc(-c2nnc(-c3ccccc3)nc2-c2c[nH]c3ccccc23)cc1 | . | . | 1.6 | . | .
Cc1ccnc(NC(=S)N2CC3CN(c4cccc(C(F)(F)F)c4)CC3C2)c1 (stereo unspecified) | . | / | . | / | .
CC(NC(=O)NC12CC3CC(CC(C3)C1)C2)C1CCCO1 (stereo unspecified) | . | 7.2 | . | . | .
CC(C)(CNC(=O)CCC1CCCC1)CNC(=O)CCC1CCCC1 | . | . | . | . | .
CCOc1c2ccc(C(=O)NCCc3cccs3)cc2nn1CC | 11.9 | . | . | . | .
COc1ccc(NC(=O)c2ccc3c(c2)n(C)c(=O)n3C)cc1 | . | 6.4 | . | . | .
O=C(Nc1nc2cc3c(cc2s1)OCO3)C1CC1 | . | . | . | . | .
Cc1ccc(Nc2ncccc2C(=O)NCc2cccs2)c(C)c1 | . | . | . | . | .
COc1ccc([C@H]2OC(=O)C[C@H]2C(=O)N2CCN(C(=O)C3CCCO3)CC2)cc1OC (stereo partly specified) | . | / | . | . | .
CC(C)(C)n1cnc2cc(NC(=O)c3ccccc3)ccc21 | 11 | 5.5 | . | . | .
COc1ccc(C)c(NC(=O)[C@@H]2CCCN2S(=O)(=O)c2cccc3cccnc23)c1 | . | / | . | / | .
COCCSc1nnc(NC(=O)c2ccc3c(c2)OCO3)s1 | . | . | . | . | .
SMILES | hgDAF-12 ag | DAX1 inh-1 | ssDAF12 agonist | DAX1 inh-2 | hcDAF12 agonist
COc1ccc(NC(=O)CN(C)C(=O)CNC(=O)c2ccc3ccccc3c2)cc1 | . | 4.2 | . | . | .
COc1ccc(C2C(C(C)=O)=C(O)C(=O)N2c2ccc(C)cc2)cc1 (stereo unspecified) | . | 4.5 | . | . | .
O=C(CN1CCCCC1CO)c1ccc(OC(F)F)cc1 (stereo unspecified) | . | 4.5 | . | . | .
Cc1ccc(OCc2nnc(SCC(=O)c3ccc(-c4ccccc4)cc3)n2Cc2ccco2)cc1 | . | / | . | . | .
COc1ccc(NC(=O)c2ccc3ncsc3c2)cc1 | . | . | 1.3 | . | .
CC(=O)N1N=C(c2ccc(C)cc2)CC1c1ccc2c(c1)OCO2 (stereo unspecified) | . | . | . | . | 6.1
C=CCSc1n[nH]c(-c2ccc(OCCCC)cc2)n1 | . | . | 0.9 | . | .
O=C(N[C@H](C(=O)O)c1ccccc1)C1CCC(Cn2cnc3ccccc3c2=O)CC1 (stereo partly specified) | . | 4.6 | . | . | .
